Test results from the supplement of paper PMC6992640.
± gives the standard deviation of the averaged measurements.

Tests used:
Test in all cases: cell viability (% of vehicle); higher = less cytotoxic
Conditions in all cases: 10 µM; 72 h
HCI01 = system: HCI01 (cells of a triple-negative basal-like breast cancer xenograft)
HCI03 = system: HCI03 (cells of an ER-positive luminal breast cancer xenograft)
HCI09 = system: HCI09 (cells of a triple-negative luminal androgen receptor type breast cancer xenograft)
HCI11 = system: HCI11 (cells of an ER-positive luminal breast cancer xenograft)
HCI13 = system: HCI13 (cells of an ER-positive luminal breast cancer xenograft)
HCI16 = system: HCI16 (cells of a triple-negative basal-like breast cancer xenograft)
UCD52 = system: UCD52 (cells of a triple-negative basal-like breast cancer xenograft)
WHIM2 = system: WHIM2 (cells of a triple-negative basal-like breast cancer xenograft)
WHIM30 = system: WHIM30 (cells of a triple-negative basal-like breast cancer xenograft)
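Further: PDX cells carrying CMV promoter-driven luciferase, viability read as total photon flux per second by IVIS imaging following D-luciferin, vehicle control 0.1% DMSO.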

Row | Structure (SMILES) | cell viability (HCI01) | cell viability (HCI03) | cell viability (HCI09) | cell viability (HCI11) | cell viability (HCI13) | cell viability (HCI16) | cell viability (UCD52) | cell viability (WHIM2) | cell viability (WHIM30)
1 | Cc1ncc(C[n+]2csc(CCO)c2C)c(N)n1.Cl.[Cl-] [Thiamine HCl (Vitamin B1)] | 113 ± 8.6 | 143 | 103 ± 16 | 88.6 | 59.8 ± 11 | 103 | 122 ± 39 | 149 ± 25 | 143 ± 3.5
2 | O=C(O)c1cc(=O)[nH]c(=O)[nH]1 [Orotic acid] | 90.2 ± 12 | 100 | 88.5 ± 22 | 93.2 | 85.7 ± 3.8 | 120 | 93.6 ± 9.7 | 102.1 ± 0.24 | 76.6 ± 5.3
3 | Nc1[nH]c(=O)ncc1F [Flucytosine] | 106 ± 1.6 | 137 | 94.7 ± 12 | 93.1 | 135 ± 4.5 | 94.7 | 81.4 ± 1.5 | 93.72 ± 0.49 | 82.1 ± 1.3
4 | Nc1ncn(C2CC(O)C(CO)O2)c(=O)n1 (stereo not given) | 145 ± 29 | 140 | 96 ± 13 | 108 | 126 ± 12 | 123 | 136 ± 30 | 105 ± 16 | 189 ± 7.4
5 | Cc1ccc(Nc2nccc(N(C)c3ccc4c(C)n(C)nc4c3)n2)cc1S(N)(=O)=O.Cl | 166 ± 30 | 77.2 | 61.1 ± 13 | 85.4 | 110 ± 6.2 | 92 | 90.5 ± 2.9 | 152 ± 5.7 | 144 ± 6
6 | CNCCC(Oc1ccccc1C)c1ccccc1.Cl (stereo not given) [Atomoxetine HCl] | 119 ± 8.9 | 145 | 111 ± 11 | 108 | 105 ± 3.7 | 130 | 85 ± 3.7 | 88.7 ± 17 | 180 ± 28
7 | Cl.Clc1cccc(Cl)c1NC1=NCCN1 [Clonidine HCl] | 132 ± 6.9 | 127 | 99 ± 9 | 114 | 111 ± 6.8 | 135 | 94.9 ± 3.3 | 104 ± 15 | 124.6 ± 0.22
8 | CC1CCOC2Cn3cc(C(=O)NCc4ccc(F)cc4F)c(=O)c(O)c3C(=O)N12 (stereo not given) | 133 ± 25 | 110 | 139 ± 35 | 137 | 74.39 ± 0.7 | 124 | 139 ± 20 | 120 ± 15 | 176 ± 20
9 | CCCN(CCC)C(=O)C1=Cc2ccc(-c3ccc(C(=O)N4CCCC4)cc3)cc2NC(=N)C1 [Motolimod (VTX-2337)] | 100 ± 41 | 97.5 | 32.1 ± 0.89 | 63.6 | 76.6 ± 7 | 105 | 66 ± 3.8 | 71 ± 15 | 100 ± 12
10 | CCc1ccc(CCOc2ccc(CC3SC(=O)NC3=O)cc2)nc1 (stereo not given) [Pioglitazone] | 93 ± 44 | 118 | 123 ± 30 | 104 | 135 ± 16 | 133 | 106 ± 8.1 | 106 ± 21 | 171 ± 1.9
11 | CN1CCN(C2=c3ccccc3=Nc3ccc(Cl)cc3N2)CC1 [Clozapine] | 95.4 ± 14 | 130 | 101 ± 11 | 87.2 | 106 ± 1.6 | 123 | 83.6 ± 11 | 85.298 ± 0.078 | 122 ± 15
12 | NC(=O)c1cccnc1 [Nicotinamide] | 95.4 ± 11 | 114 | 95.5 ± 14 | 99.9 | 110 ± 5 | 107 | 99.57 ± 0.88 | 86.9 ± 12 | 94.7 ± 5.4
13 | C=CC[N+]1(C2CC3C4CCC5CC(O)C(N6CCOCC6)CC5(C)C4CCC3(C)C2OC(C)=O)CCCC1.[Br-] (stereo not given) [Rocuronium Bromide] | 100 ± 8.3 | 133 | 103 ± 3.9 | 102 | 115 ± 7.2 | 80.4 | 118 ± 8 | 99.8 ± 22 | 119 ± 7.7
14 | CC1CCN(C(=O)CC#N)CC1N(C)c1ncnc2[nH]ccc12 (stereo not given) | 169 ± 6.3 | 143 | 81.1 ± 1.5 | 110 | 126 ± 11 | 151 | 136 ± 23 | 95.8 ± 7.4 | 160.4 ± 0.81
15 | COc1ccc2[nH]cc(CCNC(C)=O)c2c1 [Melatonin] | 112 ± 10 | 134 | 106 ± 2.2 | 97.8 | 108 ± 3.3 | 109 | 127 ± 5.4 | 121 ± 26 | 158 ± 17
